The target in one test is MMP20. Kind of test: pooled miR-30 sensor sort-seq; sequence = guide strand. The following applies: shRNA.
Sequence TATTTGTGTAATATTTGTCAAG yielded a sensor-assay potency score (higher = more potent) of -1.1.

Consider TTCTTGTACTTATAAGTTGGGT, for which the sensor-assay potency score (higher = more potent) is -0.728.

TTTCCTTTTCCTTTCGTCGTAG showed a sensor-assay potency score (higher = more potent) of 0.328.

TGTAGCTCCTTAATCTTCCTTA registered a sensor-assay potency score (higher = more potent) of -0.0346.

Take TAATTCTACAGCAGCATCGATT: the sensor-assay potency score (higher = more potent) was -0.811.

Sequence TAGTCTTTTTCCATTTTCCTTT came in with a sensor-assay potency score (higher = more potent) of -0.827.

In turn, TTTCCTTTCGTCGTAGCTGTAG displayed a sensor-assay potency score (higher = more potent) of -0.397.

TTAATTCTACAGCAGCATCGAT showed a sensor-assay potency score (higher = more potent) of -0.771.

In turn, TTCTTGATCACGTTCATTGTGG yielded a sensor-assay potency score (higher = more potent) of -0.0903.

As to TTTCACATCATCTTTGGGGAGG, the sensor-assay potency score (higher = more potent) was -0.942.

TTCTACAGCAGCATCGATTTGG gave a sensor-assay potency score (higher = more potent) of -0.442.

The sequence TTCCTTATCATGGAATTGCTTC showed a sensor-assay potency score (higher = more potent) of -0.732.

In the next test the target is MMP27. Described as above. The following applies: shRNA.
For TATTTCAAGAGAGTAGAACTGG, the sensor-assay potency score (higher = more potent) was found to be 0.764.

In turn, TTAATTCAAACTCAACATCCGT returned a sensor-assay potency score (higher = more potent) of -0.367.

TATTCTTTGTCTTAATGTCGTA: the sensor-assay potency score (higher = more potent) was -0.516.

With TTGTGGTCTTATCACAGACGGC, the sensor-assay potency score (higher = more potent) is -1.63.

Take TAATTTGGGAACATCAAGGCTG: the sensor-assay potency score (higher = more potent) is 0.912.

Sequence ATTCTTTGTCTTAATGTCGTAT gave a sensor-assay potency score (higher = more potent) of -0.054.

As for TTTCTTGTGGTCTTATCACAGA, the sensor-assay potency score (higher = more potent) is -0.677.

In turn, TAATTCAAACTCAACATCCGTG showed a sensor-assay potency score (higher = more potent) of 0.0831.

On to TAGTTTATTATTCTGTAGGTGA, for which the sensor-assay potency score (higher = more potent) is -0.199.

Take TAGGTTTTTCTTGTGGTCTTAT: the sensor-assay potency score (higher = more potent) was -0.201.

In turn, TTTGGGAACATCAAGGCTGTTT yielded a sensor-assay potency score (higher = more potent) of -0.134.

Consider AAGAACATTACTTCTCTGCGGA, for which the sensor-assay potency score (higher = more potent) was 0.732.

In the next test the target is MMS22L. Described as above. As to conditions: shRNA.
The sequence TTCTTGAACACCATCAATGTAT showed a sensor-assay potency score (higher = more potent) of -0.0869.

TTGCTGACAACATAGGTGCAGG had a sensor-assay potency score (higher = more potent) of -1.03.

With TTCTTCTAGAATGACACCCTGA, the sensor-assay potency score (higher = more potent) amounted to 0.182.

On to TATATTTTAATACTTCACCAAG, for which the sensor-assay potency score (higher = more potent) was -1.14.

As to TTTATCGCAACAGCAAGTCTTC, the sensor-assay potency score (higher = more potent) was -0.217.

TTTTTTAACAACTTTTGCCAGA: the sensor-assay potency score (higher = more potent) is -0.793.

Sequence TATCTTGCTACAACTTGAGGGC returned a sensor-assay potency score (higher = more potent) of -0.184.

The sequence TTGAGATTGACAACACACGATA registered a sensor-assay potency score (higher = more potent) of -0.65.

The sequence TTAAGTAGTTTATTCAACCAGT registered a sensor-assay potency score (higher = more potent) of -0.299.

Turning to TAATCTTGTCAGTTTGACCAAC, the sensor-assay potency score (higher = more potent) is -0.606.

In the case of TAATCCACCAACTAAAACCTAA, the sensor-assay potency score (higher = more potent) was -0.962.

Sequence TTTGAGATTGACAACACACGAT came in with a sensor-assay potency score (higher = more potent) of 0.337.

Source of the values: the OligoGym collection.
Note: reference of the scale not given here.
